# Reference: the supplement of paper PMC11417369
# ± gives the standard deviation of the averaged measurements. Over roughly 25,000 sequences, “ln(normalized median fluorescence intensity)” has its median near 8.6; the highest 2% begin near 10. Only a selection was taken, and the highest values are over-represented in it overall.
# System: PfAP2-EXP AP2 domain (GST-tagged)
# Assay: gcPBM binding intensity (ln(normalized median fluorescence intensity)); higher = stronger DNA binding
# Outline: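 DNA-binding domains from P. falciparum, fused to GST and produced in E. coli, were put on an Agilent 4 × 180k double-stranded probe array for 1 h in 1× PBS holding 1% milk, 0.2 mg/ml BSA, 0.5% salmon testes DNA and 0.03% Triton X-100. Probes were primer-extended, 36 bp long and drawn from intergenic genomic regions, with negative controls included. After Alexa488 anti-GST antibody detection and a 488 nm scan, binding intensity was set as the highest Masliner-normalised natural-log median intensity across replicate spots of either probe orientation.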
row,Sequence,gcPBM binding intensity (ln)
1,ATAAATAAATAAATACGTACATATATATATATATAT [XGTACX_site8838],9.98 ± 0.38
2,GACACCTGCATGAAAGTGCAAAATAGAAAAGGAACA [GTGCAC_site9593],9.22 ± 0.38
3,CGCTCTCTTTAATATTGTACATATATATTATATATA [XGTACX_site7017],8.77 ± 0.35
4,CACAGACACGGACACACACACATATATAATATATAT [CACACA_site4495],8.84 ± 0.33
5,TTGTGTTATCACACGAAGGGGATAAGACATAAATGT [TGCATGCA_negctrl_site368],8.49 ± 0.49
6,ATATATATATATATAACACACGTGTATATATATGTA [CACACA_site3644],10.2 ± 0.23
7,TGCAAAAAAAAAAAAAAAAAATATATGGAAATATAT [GTGCAC_negctrl_site257],8.54 ± 0.19
8,ATAATGTTTTATAATACACACATTATATATATAAAT [CACACA_site6101],8.4 ± 0.37
9,TATAATATAAAATATGCACACATTGGAATGGGAGAA [CACACA_site3746],8.97 ± 0.35
10,CTATATATATATTTCAGTACATATTAAGAATATATA [XGTACX_site4860],8.31 ± 0.38
11,ACTAGTAAATTTATATGTACATATATATATATATAG [XGTACX_site2502],8.68 ± 0.24
12,CGTATGCAAGGAACCACACACACACCCATAAATGTA [CACACA_site749],8.51 ± 0.45
13,TATATATAGCATATTTCACACACACCGAATGAATAT [CACACA_site9182],8.64 ± 0.36
14,CGCATACACGGACACACACACACATATATATATATA [CACACA_site4520],10.1 ± 0.34
15,TATATATATATTTATACACACACATATATTTATATA [CACACA_site8054],9.47 ± 0.071
16,GGAATTATAATAAATGGTACACATAAAAAAAAAAAA [XGTACX_site8343],8.77 ± 0.59
17,TTATGGTTATACATATGTACATATATATATATATAT [XGTACX_site1494],10.3 ± 0.2
18,CACACCCACAAAAACACACACAAAGGTGTTCTTATA [CACACA_site1293],9.43 ± 0.64
19,ATTAAAATATAAGTCACACATATATATATATATATA [CACACA_site6145],10.2 ± 0.33
20,AATTATCAAAGTCTATACATACATACATACATACAT [GTGCAC_negctrl_site243],8.95 ± 0.23
21,GATCTATATATCATTACACACTTGAATTACTTAAAA [CACACA_site21],8.49 ± 0.36
22,CATATAAAAGGACACACACACACATATATATATATA [CACACA_site4674],10 ± 0.43
23,AATTTTTTATTAAACACACAAACATATATATATATA [CACACA_site1937],9.94 ± 0.35
24,TATCATATAAAACATGCACACATATGTACTCTTATA [CACACA_site9249],8.77 ± 0.31
25,TTTTTTTTTTTTAATACACACATATTTATATTTATT [CACACA_site7802],8.44 ± 0.3

row,Sequence,gcPBM binding intensity (ln)
1,GTATTTTTAAATGACACACACATATATAAATATGTA [CACACA_site6880],8.38 ± 0.31
2,AAAAAAAAATTAAAATGTACACATAAAAAAAAAAAA [XGTACX_site794],8.64 ± 0.42
3,CAAACAAATATATGTTGTACTTATTATATATACATA [XGTACX_site2998],8.38 ± 0.33
4,TATAATATATATTTGTGTCCACAACATTTTTAATAT [XGTACX_site2089],8.56 ± 0.28
5,AAAAAAAAAAAAAACACACACATATAATATATTTAA [CACACA_site1337],8.35 ± 0.38
6,GACATATTCCCCCCCACACACACACCCACATACATA [CACACA_site2302],10.8 ± 0.11
7,AGTTTTTATTAAAACAAAATTTAATTATAACGTTGA [XGTACX_negctrl_site298],8.08 ± 0.3
8,TGCATTTATATCTTCACACATATATATATATATATA [CACACA_site4516],10.2 ± 0.42
9,AAAATATATTAAGGCACACACATACAGATATATATA [CACACA_site5951],8.9 ± 0.37
10,TATATAGAAAACAAGGCATGCAAATAACAAATTGTG [TGCATGCA_site473],9.85 ± 0.36
11,GAATATTAAACAAACACACACACATATATTTATATA [CACACA_site7563],8.63 ± 0.42
12,ATTTATTTATTTATATGTACATATATATATATATAT [XGTACX_site339],10.1 ± 0.3
13,TTTTATAAAGAACACAGACACACAAAGAAAGAACCA [CACACA_site4174],9.02 ± 0.6
14,CCATATACAACCATACGTACATATATATATATATAT [XGTACX_site8193],10.2 ± 0.2
15,AATTAAAAAATTATCACACATATATATATATATATA [CACACA_site5789],10.3 ± 0.52
16,AATATAATATAATGCACACATAAAAAAAAAAAAATC [CACACA_site1303],8.7 ± 0.32
17,GTTAATATTTTTGGGGGTACTTAAAAAAAAAAAAAA [XGTACX_site1477],9.35 ± 0.26
18,ATATATATATATATATGTACATATTTTATAACTGTA [XGTACX_site5395],10.2 ± 0.33
19,AAAATTAATAAATAAACACACATATATATATATATA [CACACA_site2598],10.1 ± 0.44
20,TGGTATTAAGGAGAGGGTACAAAAAAAAAAAAAAAA [XGTACX_site1668],8.28 ± 0.49
21,ATTCTAAATAAATGTACACACAAAAATAAATGTATA [CACACA_site1732],8.61 ± 0.31
22,TAACAAAACATAGATTGTACATATTATAAATGTATA [XGTACX_site1543],8.46 ± 0.38
23,CACAGACACCCATACACACACATACCCATATATATA [CACACA_site5023],8.79 ± 0.32
24,TATATCTTAATATACACACACACATATATATATATA [CACACA_site4968],10 ± 0.35
